Assay [1] can be described thus: Caspase-3/7 induction in CHO-K1 cells by small molecules, qHTS assay (AID 1346980). Note: nearly all actives have a fitted effect of over 15% in size. The procedure, abridged: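 Luminescent Caspase-Glo 3/7 read (30min, room temperature) quantified apoptosis induction. Cells were wild-type CHO-K1, treated with compound for 17hr at 37 C and 5% CO2.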
(In qHTS, concentration-response curves come from the screen itself.)

Assay [2] in a line: Caspase-3/7 induction in HepG2 cells by small molecules, qHTS cell viability counter screen (AID 1346981). Note: series mostly up to about 92 µM; nearly all actives have a fitted effect of over 30% in size. The procedure, abridged:
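HepG2, WT, 2,000 cells/well; 5 hr pre-incubation 37 C/5% CO2; compound pin-transferred from DMSO; 16 hr exposure; CellTiter-Fluor, 1 hr; fluorescence read.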

Assay [3] addresses Nuclear receptor subfamily 1 group I member 2 (Homo sapiens) (UniProt O75469). As to the kind of experiment: Human pregnane X receptor (PXR) small molecule agonists, qHTS assay (AID 1346982). Note: nearly all actives have a fitted effect of over 35% in size. Note: potency is the fitted concentration of half-maximal effect. An outline of the steps: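 Luciferase signal from ONE-Glo (30 min, room temperature) measured activation of hPXR-driven CYP3A4 reporter expression in PXR-Luc HepG2 cells treated with compounds for 24 hr at 37 C.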

Assay [4] deals with Nuclear receptor subfamily 1 group I member 2 (Rattus norvegicus) (UniProt Q9R1A7). As to the kind of experiment: Rat pregnane X receptor (rPXR) activation by small molecules, qHTS assay (AID 1346983). Note: nearly all actives have a fitted effect of over 20% in size. The conditions noted are these: rPXR luciferase reporter cells, One-Glo luminescence, 24 h; stronger effect = higher value. An outline of the steps: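 Luminescent readout (One-Glo luciferase, 30 min room temperature) followed 24 hr compound treatment at 37 C of rPXR cells plated 2,000 per well and preincubated 5hr; qHTS format with compounds delivered in DMSO.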

Assay [5] addresses Nuclear receptor subfamily 1 group I member 2 (Homo sapiens) (UniProt O75469). As to the kind of experiment: CYP3A4 induction through human pregnane X receptor (PXR) by small molecules, qHTS assay (AID 1346984). Note: nearly all actives have a fitted effect of over 40% in size. An outline of the steps: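 Luminescence readout: luciferase signal after One-Glo (30 min, room temperature), following 3 h at 37C with 3uM final Luciferin-IPA P450 substrate. Cells were DPX-2 (HepG2, PXR/CYP3A4-luc co-transfected) dosed for 24 h.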

For assay [6], the target named is Acetylcholinesterase (Homo sapiens) (UniProt P22303). As to the kind of experiment: Acetylcholinesterase (AChE) small molecule antagonists: enzyme-based qHTS assay (AID 1347397; calls by dose curve; note: nearly all actives have a fitted effect of over 55% in size). The conditions noted are these: Potency: AChE enzyme activity inhibition. The procedure, abridged: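 Absorbance-based detection of thiocholine with DTNB served as the read-out. Recombinant human AChE was exposed to compound for 30 min at RT before a 10 min RT incubation with acetylthiocholine.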

Assay [7] has the same target. Put plainly: Acetylcholinesterase (AChE) small molecule antagonists: enzyme-based qHTS assay with human liver microsomes (AID 1347399; calls by dose curve; note: nearly all actives have a fitted effect of over 60% in size). Particulars: Potency: qHTS inhibition. An outline of the steps: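 Recombinant human AChE (50 mU/mL in the enzyme mix) and human liver microsomes (0.25 mg/mL final) were preincubated with compound and NADPH (0.25 mg/mL final) for 30 min at 37 C. Acetylthiocholine/DTNB was then added; thiocholine was read colorimetrically after 10 min at room temperature.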

Assay [8] addresses Cytochrome P450 2D6 (Homo sapiens) (UniProt P10635). Put plainly: Cytochrome P450 Family 2 Subfamily D Member 6 (CYP2D6) small molecule antagonists: luciferase reporter qHTS assay (AID 1671196). Note: nearly all actives have a fitted effect of over 50% in size. Note: potency is the fitted concentration of half-maximal effect. An outline of the steps:
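Read-out is luminescence from luciferin formed by CYP2D6 turnover of a proluciferin substrate, recorded as relative luminescence units. Reactions ran 1 h at room temperature after NADPH regeneration solution was added.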

The target of assay [9] is Cytochrome P450 2C19 (Homo sapiens) (UniProt P33261). As to the kind of experiment: Cytochrome P450 Family 2 Subfamily C Member 19 (CYP2C19) small molecule antagonists: luciferase reporter qHTS assay (AID 1671197). Note: nearly all actives have a fitted effect of over 65% in size. Note: potency is the fitted concentration of half-maximal effect. An outline of the steps: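 Quantitative high-throughput screen of the Tox21 library using CYP2C19 with proluciferin substrate. Reaction: NADPH regeneration, 37C, 1 h, after 10 min compound preincubation at room temperature. Readout: luminescence.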

Assay [10] deals with Cytochrome P450 2C9 (Homo sapiens) (UniProt P11712). Put plainly: Cytochrome P450 Family 2 Subfamily C Member 9 (CYP2C9) small molecule antagonists: luciferase reporter qHTS assay (AID 1671198). Note: nearly all actives have a fitted effect of over 50% in size. Note: potency is the fitted concentration of half-maximal effect. An outline of the steps:
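Enzyme-substrate mix preincubated with compound 10 min at room temperature; reaction started with NADPH regeneration solution, 1 h 37C. Luminescent luciferin product read after 20 min detection reagent.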
(In general: In a reporter assay the amount or activity of a reporter protein is the signal.)

For assay [11], the target named is Cytochrome P450 1A2 (Homo sapiens) (UniProt P05177). Put plainly: Cytochrome P450 Family 1 Subfamily A Member 2 (CYP1A2) small molecule antagonists: luciferase reporter qHTS assay (AID 1671199). Note: nearly all actives have a fitted effect of over 50% in size. Note: potency is the fitted concentration of half-maximal effect. The procedure, abridged:
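P450-Glo CYP1A2, 1536-well qHTS: enzyme/proluciferin substrate + cpd (DMSO), 10 min RT; NADPH regen, 1 h RT; detection reagent, 20 min; luminescence, RLU.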

The target of assay [12] is Voltage-gated inwardly rectifying potassium channel KCNH2 (Homo sapiens) (UniProt Q12809). As to the kind of experiment: Human Ether-a-go-go-Related Gene (hERG) channel small molecule antagonists: fluorescence cell-based qHTS assay (AID 1671200).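 Note: hERG-expressing U2OS cells given a thallium stimulus after FluxOR II dye loading; series mostly up to about 77 µM; nearly all actives have a fitted effect of over 50% in size.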 The procedure, abridged:
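Channel function was assessed by thallium flux. Cells seeded the previous day and kept at 37 C took up FluxOR II dye over 1 h in the dark at room temperature, then sat another 10 min before stimulation.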
On the technique in general: hERG is a cardiac potassium channel; its block is linked to QT prolongation.

Assay [13] in a line: Caspase-3/7 induction in CHO-K1 cells by small molecules, qHTS cell viability counter screen (AID 1346979). Note: nearly all actives have a fitted effect of over 35% in size. An outline of the steps: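 Cells (CHO-K1, wild type) are plated at 1,500 per well and incubated 5hr. Test compounds in DMSO are then pinned in, followed by 16hr at 37C and 5% CO2. Viability is read by CellTiter-Fluor fluorescence after 1hr.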
Assay [14] addresses Acetylcholinesterase (Homo sapiens) (UniProt P22303). As to the kind of experiment: Acetylcholinesterase (AChE) small molecule antagonists: colormetric cell-based qHTS assay (AID 1347395; calls by dose curve; note: nearly all actives have a fitted effect of over 30% in size). The procedure, abridged: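 Colorimetric read-out: DTNB detects thiocholine released when cellular AChE in SH-SY5Y cells hydrolyses acetylthiocholine. Cells attached overnight, received compound for 30 min at 37 C, then substrate mix for 90 min at 37 C.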

Assay [15] shares this target. As to the kind of experiment: Acetylcholinesterase (AChE) small molecule antagonists: fluorescence cell-based qHTS assay (AID 1347398; calls by dose curve; note: nearly all actives have a fitted effect of over 50% in size). Particulars: Potency: AChE activity. An outline of the steps: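 Fluorimetric cell-based assay: intact SH-SY5Y cells, 30 min compound preincubation at 37 C, acetylthiocholine substrate with thiol probe Thiolite Green, 40 min RT development, fluorescence 490/520 nm.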

Assay [16] deals with Cytochrome P450 3A4 (Homo sapiens) (UniProt P08684). As to the kind of experiment: Cytochrome P450 Family 3 Subfamily A Member 4 (CYP3A4) small molecule antagonists: luciferase reporter qHTS assay (AID 1671201). Note: nearly all actives have a fitted effect of over 50% in size. Note: potency is the fitted concentration of half-maximal effect. An outline of the steps: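 Compounds in DMSO were pin-transferred onto CYP3A4 enzyme-substrate mix and held 10 min at room temperature. NADPH regenerating solution started the reaction for 1 h; luciferin detection reagent stopped it, and luminescence was read after 20 min.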

Results on seven molecules are retold here after PubChem BioAssay (Tox21).

Several values for one entry are separate records, joined by “and”; a condition that tells them apart may be missing. Equal entries are not always repeated. Inconclusive results are not listed. More than one record can exist for a structure, and the calls need not agree. Activity calls are given as the source filed them. Unless noted, calls come from the whole dose curve; as a rule, active = well fitted curve in the direction sought with a large enough effect in the repeat runs; inconclusive = weak or mixed curves; inactive = no such curve, though single readings can be large; an effect the other way counts as inactive or inconclusive.
% is set by controls: 0 for no effect and ±100 for the full control effect.

Chain of Cytochrome P450 3A4 (Homo sapiens) (P08684 whole entry, looked up): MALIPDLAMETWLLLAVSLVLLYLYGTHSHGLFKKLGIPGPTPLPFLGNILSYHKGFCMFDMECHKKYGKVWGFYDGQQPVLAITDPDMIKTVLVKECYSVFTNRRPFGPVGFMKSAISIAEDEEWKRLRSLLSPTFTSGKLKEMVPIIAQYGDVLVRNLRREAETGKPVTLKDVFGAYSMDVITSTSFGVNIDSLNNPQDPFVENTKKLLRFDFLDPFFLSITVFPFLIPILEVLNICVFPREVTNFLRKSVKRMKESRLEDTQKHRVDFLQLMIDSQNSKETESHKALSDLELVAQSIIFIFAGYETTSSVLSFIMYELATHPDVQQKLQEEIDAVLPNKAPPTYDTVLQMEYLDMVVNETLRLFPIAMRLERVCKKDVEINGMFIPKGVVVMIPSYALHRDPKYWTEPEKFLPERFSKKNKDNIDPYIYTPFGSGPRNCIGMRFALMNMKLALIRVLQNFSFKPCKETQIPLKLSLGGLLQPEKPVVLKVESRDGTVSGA
Chain of Nuclear receptor subfamily 1 group I member 2 (Homo sapiens) (O75469 whole entry, looked up): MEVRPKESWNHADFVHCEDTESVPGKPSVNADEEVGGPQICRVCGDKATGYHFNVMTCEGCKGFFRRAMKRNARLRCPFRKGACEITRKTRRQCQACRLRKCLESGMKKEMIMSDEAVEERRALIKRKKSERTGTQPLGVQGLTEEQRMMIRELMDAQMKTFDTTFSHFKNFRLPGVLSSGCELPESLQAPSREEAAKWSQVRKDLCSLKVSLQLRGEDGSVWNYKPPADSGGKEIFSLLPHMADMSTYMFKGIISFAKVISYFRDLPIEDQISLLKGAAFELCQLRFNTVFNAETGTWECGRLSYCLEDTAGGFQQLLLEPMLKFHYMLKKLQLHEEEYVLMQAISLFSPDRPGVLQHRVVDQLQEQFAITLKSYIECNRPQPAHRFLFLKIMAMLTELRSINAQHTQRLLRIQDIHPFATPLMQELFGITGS
Chain of Cytochrome P450 1A2 (Homo sapiens) (P05177 whole entry, looked up): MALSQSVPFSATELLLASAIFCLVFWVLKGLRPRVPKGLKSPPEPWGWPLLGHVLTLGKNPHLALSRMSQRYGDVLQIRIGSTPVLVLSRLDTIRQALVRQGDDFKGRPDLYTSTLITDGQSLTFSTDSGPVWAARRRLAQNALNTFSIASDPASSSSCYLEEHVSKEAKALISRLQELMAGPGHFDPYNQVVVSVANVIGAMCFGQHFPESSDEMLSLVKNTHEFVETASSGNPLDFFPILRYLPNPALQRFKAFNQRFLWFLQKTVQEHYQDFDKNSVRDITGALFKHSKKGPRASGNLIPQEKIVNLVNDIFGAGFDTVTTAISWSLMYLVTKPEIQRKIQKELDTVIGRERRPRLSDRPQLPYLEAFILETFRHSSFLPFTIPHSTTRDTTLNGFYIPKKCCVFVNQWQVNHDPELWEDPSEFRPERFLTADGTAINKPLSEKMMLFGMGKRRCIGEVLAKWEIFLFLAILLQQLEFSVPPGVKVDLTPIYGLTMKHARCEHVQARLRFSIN
Chain of Acetylcholinesterase (Homo sapiens) (P22303 whole entry, looked up): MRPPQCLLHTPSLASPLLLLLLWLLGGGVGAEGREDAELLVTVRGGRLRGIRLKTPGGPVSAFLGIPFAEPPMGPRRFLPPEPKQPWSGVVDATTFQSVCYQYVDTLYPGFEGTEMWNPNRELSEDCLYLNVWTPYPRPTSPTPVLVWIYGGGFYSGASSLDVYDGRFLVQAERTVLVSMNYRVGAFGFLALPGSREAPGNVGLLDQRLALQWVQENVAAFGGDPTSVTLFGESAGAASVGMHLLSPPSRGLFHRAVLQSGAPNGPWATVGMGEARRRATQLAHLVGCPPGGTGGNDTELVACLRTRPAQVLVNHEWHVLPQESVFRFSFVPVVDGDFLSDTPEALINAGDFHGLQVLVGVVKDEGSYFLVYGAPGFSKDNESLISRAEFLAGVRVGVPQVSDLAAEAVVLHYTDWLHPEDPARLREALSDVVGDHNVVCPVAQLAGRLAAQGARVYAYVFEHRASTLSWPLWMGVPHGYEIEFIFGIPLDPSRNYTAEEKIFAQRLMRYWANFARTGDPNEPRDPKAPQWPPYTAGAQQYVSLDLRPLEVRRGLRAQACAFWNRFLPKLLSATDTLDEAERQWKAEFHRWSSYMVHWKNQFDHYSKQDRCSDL
Chain of Cytochrome P450 2D6 (Homo sapiens) (P10635 whole entry, looked up): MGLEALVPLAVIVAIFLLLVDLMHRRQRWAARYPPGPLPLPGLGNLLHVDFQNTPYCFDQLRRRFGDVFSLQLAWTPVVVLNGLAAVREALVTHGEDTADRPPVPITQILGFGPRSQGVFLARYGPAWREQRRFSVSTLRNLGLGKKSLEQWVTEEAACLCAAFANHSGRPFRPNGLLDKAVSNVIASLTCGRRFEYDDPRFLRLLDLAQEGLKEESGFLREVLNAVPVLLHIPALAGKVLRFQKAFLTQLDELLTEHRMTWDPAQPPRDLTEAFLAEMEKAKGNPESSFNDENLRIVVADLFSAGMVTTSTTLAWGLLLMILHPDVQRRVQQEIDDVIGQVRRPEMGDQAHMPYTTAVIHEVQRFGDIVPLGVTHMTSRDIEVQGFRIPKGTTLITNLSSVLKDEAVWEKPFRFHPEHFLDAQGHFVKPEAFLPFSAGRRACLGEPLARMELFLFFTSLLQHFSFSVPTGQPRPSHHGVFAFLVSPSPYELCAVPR
Chain of Cytochrome P450 2C19 (Homo sapiens) (P33261 whole entry, looked up): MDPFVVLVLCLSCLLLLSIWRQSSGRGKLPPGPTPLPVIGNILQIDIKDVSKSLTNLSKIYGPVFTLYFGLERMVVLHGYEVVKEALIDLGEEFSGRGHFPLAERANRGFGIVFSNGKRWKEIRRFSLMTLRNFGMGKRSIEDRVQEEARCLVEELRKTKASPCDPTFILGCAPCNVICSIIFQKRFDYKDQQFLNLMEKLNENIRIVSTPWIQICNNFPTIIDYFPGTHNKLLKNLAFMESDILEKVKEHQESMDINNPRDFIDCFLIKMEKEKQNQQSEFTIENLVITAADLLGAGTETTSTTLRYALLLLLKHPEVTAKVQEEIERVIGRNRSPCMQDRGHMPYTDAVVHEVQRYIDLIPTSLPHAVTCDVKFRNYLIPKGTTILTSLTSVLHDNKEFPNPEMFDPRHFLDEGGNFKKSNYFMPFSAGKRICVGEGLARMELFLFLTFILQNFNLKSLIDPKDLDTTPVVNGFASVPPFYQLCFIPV
Chain of Voltage-gated inwardly rectifying potassium channel KCNH2 (Homo sapiens) (Q12809 whole entry, looked up): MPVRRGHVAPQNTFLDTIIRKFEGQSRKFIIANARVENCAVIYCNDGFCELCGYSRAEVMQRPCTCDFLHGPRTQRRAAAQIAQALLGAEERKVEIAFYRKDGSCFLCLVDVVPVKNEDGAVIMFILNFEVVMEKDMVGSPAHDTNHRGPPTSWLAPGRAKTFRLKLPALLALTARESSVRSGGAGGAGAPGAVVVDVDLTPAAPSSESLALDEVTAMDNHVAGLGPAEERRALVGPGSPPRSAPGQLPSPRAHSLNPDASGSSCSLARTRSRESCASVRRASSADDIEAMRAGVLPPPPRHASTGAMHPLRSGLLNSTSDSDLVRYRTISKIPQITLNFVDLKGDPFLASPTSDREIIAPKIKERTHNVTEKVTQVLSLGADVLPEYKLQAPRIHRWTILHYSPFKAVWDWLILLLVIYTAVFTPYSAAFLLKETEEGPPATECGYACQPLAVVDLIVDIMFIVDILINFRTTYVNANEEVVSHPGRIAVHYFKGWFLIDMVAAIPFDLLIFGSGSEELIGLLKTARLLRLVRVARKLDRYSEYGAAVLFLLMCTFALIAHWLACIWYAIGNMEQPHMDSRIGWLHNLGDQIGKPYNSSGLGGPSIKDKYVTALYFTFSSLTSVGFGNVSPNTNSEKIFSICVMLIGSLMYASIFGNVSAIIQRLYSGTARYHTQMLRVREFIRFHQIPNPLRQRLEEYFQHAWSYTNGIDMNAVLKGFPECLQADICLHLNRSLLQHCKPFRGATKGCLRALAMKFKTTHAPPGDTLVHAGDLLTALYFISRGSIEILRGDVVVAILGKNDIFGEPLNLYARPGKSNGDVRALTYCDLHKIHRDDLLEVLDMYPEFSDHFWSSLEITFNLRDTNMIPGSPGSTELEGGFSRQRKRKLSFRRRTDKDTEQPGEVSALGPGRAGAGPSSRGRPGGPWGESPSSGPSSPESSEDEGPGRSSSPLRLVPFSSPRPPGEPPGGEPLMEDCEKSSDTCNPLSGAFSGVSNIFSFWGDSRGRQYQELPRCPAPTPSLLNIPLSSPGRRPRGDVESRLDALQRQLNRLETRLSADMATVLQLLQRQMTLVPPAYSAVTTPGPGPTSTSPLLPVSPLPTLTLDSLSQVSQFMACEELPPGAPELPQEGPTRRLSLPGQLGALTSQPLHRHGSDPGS
Chain of Cytochrome P450 2C9 (Homo sapiens) (P11712 whole entry, looked up): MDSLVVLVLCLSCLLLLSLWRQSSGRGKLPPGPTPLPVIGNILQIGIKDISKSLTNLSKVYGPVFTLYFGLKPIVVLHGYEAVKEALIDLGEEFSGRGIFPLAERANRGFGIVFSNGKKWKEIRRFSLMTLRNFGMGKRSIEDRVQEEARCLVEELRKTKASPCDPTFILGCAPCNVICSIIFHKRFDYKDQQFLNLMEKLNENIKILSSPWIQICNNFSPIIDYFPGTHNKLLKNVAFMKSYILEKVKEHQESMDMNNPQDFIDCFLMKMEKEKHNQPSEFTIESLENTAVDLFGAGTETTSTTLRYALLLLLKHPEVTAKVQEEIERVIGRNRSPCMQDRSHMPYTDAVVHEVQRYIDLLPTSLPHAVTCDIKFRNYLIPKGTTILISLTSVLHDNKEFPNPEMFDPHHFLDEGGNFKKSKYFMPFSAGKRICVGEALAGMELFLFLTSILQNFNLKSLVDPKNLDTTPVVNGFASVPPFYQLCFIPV

On to `CCN(CC)C(=O)/C(Cl)=C(\C)OP(=O)(OC)OC`, for which the Potency result in assay [1], in assay [2], in assay [6], in [7], in [8] and in assay [9] was “inactive” in each case. The Potency result in [10] and in [12] was “inactive” each time. Further, the Potency result in assay [3] is “inactive and 54.5 µM (active)”; in assay [11], “inactive and 39.9 µM (active)”. For the same molecule, the max activation in [4] is 5.74% (inactive). Further, the call in assay [5] was inactive.
For `COc1ccc(C=O)cc1`, the Potency result in [13], in assay [1], in [2], in [3], in assay [14] and in [6] was “inactive” in each case. Moreover, the Potency result in assay [15], in assay [7], in assay [8], in assay [9], in assay [10] and in assay [11] was “inactive” each time. Besides, the Potency entry in [12] and in [16] was “inactive” each time.
In the case of `CCOc1cc(Oc2ccc(C(F)(F)F)cc2Cl)ccc1[N+](=O)[O-]`, the Potency entry in assay [1], in [2], in assay [6], in assay [15], in assay [7] and in assay [12] was “inactive” each time. The Potency in [3] is 27.6 µM (active) and 17.2 µM (active); in [8], 2.27 µM (active) and 5.64 µM (active); in [9], 5.7 µM (active) and 7.1 µM (active); in [10] it was 4.53 µM (active) and 6.33 µM (active); in assay [11] it was 20 µM (active).
`Cc1ccccc1[N+](=O)[O-]`: the Potency entry in assay [1], in assay [2], in [3], in assay [14], in assay [6] and in assay [15] was “inactive” throughout. The Potency entry in [7], in [8], in [9], in [10], in assay [11] and in assay [12] was “inactive” in each case. In addition, the Potency entry in assay [16] is “inactive”.
`NC(=S)Nc1ccccc1`: the Potency result in assay [13], in assay [1], in assay [2], in assay [3], in [14] and in [6] was “inactive” each time. For the same molecule, the Potency result in assay [15], in assay [7] and in [12] was “inactive” in each case. The Potency was 9.09 µM (active) and 35.6 µM (active) in assay [8]; 4.06 µM (active) and inactive in assay [9]; 25.6 µM (active) and inactive in [10]; 25.6 µM (active) and inactive in assay [11]; 5.73 µM (active) and inactive in [16].
For `Cc1ccc(N)c(N)c1`, the Potency entry in assay [1], in assay [2], in [6], in assay [15], in assay [7] and in assay [12] was “inactive” each time. Besides, the Potency in [3] was 8.66 µM (active) and 19.3 µM (active); in assay [8], 3.57 µM (active) and 17.8 µM (active); in assay [9] it was 17.9 µM (active) and 31.7 µM (active); in assay [10], 35.7 µM (active) and 20 µM (active); in [11], 5.66 µM (active) and 20 µM (active); in [16], 31.8 µM (active) and 31.7 µM (active).
Turning to `c1nc[nH]n1`, the Potency result in assay [1], in [2], in assay [3], in [6], in assay [15] and in [7] was “inactive” each time. Further, the Potency entry in assay [8], in [9], in [10] and in [12] was “inactive” throughout. The Potency in assay [11] was 62 µM (active) and 71 µM (active).
